Only some compounds are listed: those with a hit (about 12% of all), similar ones and a draw of the others.
BAZ2B inh: qHTS Assay for Inhibitors of BAZ2B. Bromodomain adjacent to zinc finger domain protein 2B (Homo sapiens), Q9UIF8. AlphaScreen BAZ2B-H3K14Ac peptide displacement. Potency, µM (highest dose often 114 µM), actives largely listed as inhibitors. 360,000 tested, 4.4% active; further: nearly all actives have a fitted effect of over 60% in size
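Inhibition is scored as reduced AlphaScreen emission. The BAZ2B/b-H3(5-23)K14Ac complex (50 nM each) in PBS pH 7.4, 0.01% Tween-20 meets compound (up to 110 uM) for 30 min at RT before bead addition.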
HP1b binding inh: HTS for Inhibitors of HP1-beta Chromodomain Interactions with Methylated Histone Tails | Chromobox protein homolog 1 (Homo sapiens), P83916 | AlphaScreen HP1-beta / biotin-H3K9me3 peptide binding | Potency, µM (highest dose often 114 µM), usual class: inhibitors | 390,000 tested, 0.56% active; further: nearly all actives have a fitted effect of over 70% in size
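HP1-beta protein (50 nM final) preincubated 30 min at room temperature with biotinylated H3(1-18)K9me3 peptide (50 nM) in PBS pH 7.4, 0.01% Tween-20, then compound added for 30 min. AlphaScreen streptavidin donor/nickel chelate acceptor beads (10 ug/mL final), 30 min dark, luminescence read.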
JMJD2A Tudor: qHTS Assay for Inhibitors of JMJD2A-Tudor Domain; Lysine-specific demethylase 4A (Homo sapiens), O75164; AlphaScreen JMJD2A-Tudor / H3K4me3 peptide binding; Potency, µM (highest dose often 114 µM), hits mostly inhibitors; 390,000 tested, 4.4% active; AID 504339, 2011; further: nearly all actives have a fitted effect of over 50% in size
Sfp PPTase inh: qHTS Assay for Inhibitors of Bacillus subtilis Sfp phosphopantetheinyl transferase (PPTase). Biochemical Sfp PPTase activity, qHTS. 310,000 tested, 3.5% active. 4'-phosphopantetheinyl transferase ffp (Bacillus subtilis), Q9F4F7. Potency, µM, usual class: inhibitors;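 further: the enzyme is Sfp with the accession as filed and its product quenches rhodamine fluorescence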
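Step 1, compound plus 15 nM Sfp-PPTase, 15 min, room temperature. Step 2, add rhodamine-CoA (5 uM) and BHQ-2-YbbR (12.5 uM). Step 3, read 525/598 nm fluorescence at 0 and 30 min.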
G9a inh: qHTS Assay for Inhibitors of Histone Lysine Methyltransferase G9a | G9a H3K9 monomethylation, AlphaScreen, 2 h | Potency, µM (highest dose often 102 µM), most hits filed as inhibitors | 350,000 tested, 8.8% active | AID 504332, 2011; further: nearly all actives have a fitted effect of over 75% in size
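Compounds were preincubated with 20 nM G9a for 15 min, after which biotinylated H3K9 peptide (500 nM) and SAM (20 uM) started a 2 h room-temperature reaction. Monomethylated product was quantified by antibody-based AlphaScreen chemiluminescence.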
PLK1 PBD block: qHTS for Inhibitors of PLK1-PDB (polo-like kinase 1 - polo-box domain): Primary Screen; 360,000 tested, 2.8% active; Potency, µM, actives largely listed as inhibitors; Plk1 PBD binding of FITC phosphopeptide, fluorescence polarization; Serine/threonine-protein kinase PLK1 (Homo sapiens), P53350; further: series mostly up to about 57 µM; nearly all actives have a fitted effect of over 65% in size
Target sequence (P53350 whole entry, looked up, the tested form may be a part): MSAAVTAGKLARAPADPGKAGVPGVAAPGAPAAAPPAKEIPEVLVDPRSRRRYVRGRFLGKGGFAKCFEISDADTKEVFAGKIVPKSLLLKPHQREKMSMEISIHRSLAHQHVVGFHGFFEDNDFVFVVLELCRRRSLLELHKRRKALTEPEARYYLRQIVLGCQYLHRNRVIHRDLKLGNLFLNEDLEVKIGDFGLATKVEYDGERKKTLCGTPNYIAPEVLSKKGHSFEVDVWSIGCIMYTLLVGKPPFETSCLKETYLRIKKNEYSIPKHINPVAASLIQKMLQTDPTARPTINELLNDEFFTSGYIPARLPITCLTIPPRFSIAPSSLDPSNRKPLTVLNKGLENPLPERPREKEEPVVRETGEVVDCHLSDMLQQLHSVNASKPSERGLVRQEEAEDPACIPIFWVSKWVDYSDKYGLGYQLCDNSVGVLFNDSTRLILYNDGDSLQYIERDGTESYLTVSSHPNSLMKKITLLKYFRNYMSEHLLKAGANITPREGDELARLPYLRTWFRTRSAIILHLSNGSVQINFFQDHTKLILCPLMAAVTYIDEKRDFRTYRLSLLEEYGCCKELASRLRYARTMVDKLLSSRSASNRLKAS
Large screens that a line does not name were inactive; ! = not confirmed by another sample. The call rests on the fitted dose curve; in most records, active means well fitted curve in the direction sought with a large enough effect; inconclusive means small, poorly fitted or top-dose-only effect, or another doubt; inactive means no such curve, though single readings can be large; an effect the other way counts as inactive or inconclusive.

CCN1C(=O)c2ccccc2S(=O)c2ccc(C(=O)N3CCN(c4cc(Cl)ccc4C)CC3)cc21 (stereo not given)	none (no result: Sfp PPTase inh, PLK1 PBD block)
Cc1ccc(S(=O)(=O)/N=C2/NC(=O)/C(=C/c3ccncc3)S2)cc1	G9a inh inconclusive (no result: HP1b binding inh, JMJD2A Tudor, PLK1 PBD block)
C=CCOc1ccc(C2/C(=C(\O)c3ccc4c(c3)CC(C)O4)C(=O)C(=O)N2CCN2CCOCC2)cc1OCC (stereo not given)	BAZ2B inh 79µM, JMJD2A Tudor 35µM, G9a inh 20µM, PLK1 PBD block inconclusive
CCCCn1c(NC(=S)Nc2ccccc2)nc2ccccc21	BAZ2B inh 7.9µM, HP1b binding inh inconclusive, JMJD2A Tudor 40µM
COc1ccc(CNC(=O)C2CCN(S(=O)(=O)c3ccc(N4CCCC4=O)cc3)CC2)cc1	none (no result: BAZ2B inh, HP1b binding inh, JMJD2A Tudor, Sfp PPTase inh, G9a inh)
CCOc1ccc(CC(=O)Nc2c(C(=O)c3ccc(C)cc3)oc3ccccc23)cc1OCC	none (no result: Sfp PPTase inh, PLK1 PBD block)
O=C1NC(=O)/C(=C\c2ccc(Cl)nc2)S1	BAZ2B inh inconclusive, JMJD2A Tudor inconclusive, PLK1 PBD block 27µM
Cc1[nH]c2ccccc2c1C(c1ccncc1)N1CCN(c2ccccc2F)CC1 (stereo not given)	BAZ2B inh inconclusive, JMJD2A Tudor inconclusive, G9a inh 11µM
CC(=O)Nc1cccc(/C(C)=N/N2C(C)CCCC2C)c1 (stereo not given)	none
O=C(O)c1ccccc1NC(=O)c1cc2ccccc2oc1=O	Sfp PPTase inh inconclusive, G9a inh 50.1µM
COC(=O)Nc1sc(C(=O)N(C)C)c(C)c1C(=O)OC	none
COc1cc(OC)c(NC(=O)c2noc3c2CSc2ccccc2-3)cc1Cl	G9a inh 1.6µM (no result: Sfp PPTase inh, PLK1 PBD block)
COc1ccccc1N1CCN(C(=O)CCc2nnc3n(C)c(=O)c4sccc4n23)CC1	none (no result: Sfp PPTase inh, PLK1 PBD block)
Cc1ccc(NC(=O)CN2CCCCCC2)cc1Br	BAZ2B inh inconclusive, HP1b binding inh inconclusive, JMJD2A Tudor 3.2µM, G9a inh 22µM
NC(=O)NC(=O)COC(=O)c1ccc2noc(-c3ccccc3)c2c1	none
O=Cc1ccccc1OCc1ccc2c(c1)OCO2	none (no result: G9a inh)
O=C(COC(=O)C(Cc1ccccc1)NC(=O)c1ccccc1)c1ccccc1 (stereo not given)	none
Nc1nnc(/C=C/c2ccccc2Cl)s1	G9a inh 50µM, PLK1 PBD block inconclusive
COc1ccc(NC(=O)c2cc3n(n2)C(C(F)(F)F)CC(c2ccc4c(c2)OCO4)N3)cc1OC (stereo not given)	BAZ2B inh inconclusive, JMJD2A Tudor inconclusive, G9a inh 28µM
O=C(NC(=S)Nc1cnc2ccccc2c1)c1ccccc1	Sfp PPTase inh 56µM, G9a inh inconclusive
O=C(C1CCC(=O)N(C2CCCC2)C1)N1CCN(c2ccccc2Cl)CC1 (stereo not given)	none
CCc1nnc(NC(=O)CSc2nc(-c3ccc(F)cc3)cc(-c3ccccc3)c2C#N)s1	Sfp PPTase inh 31.6µM, G9a inh 3.16µM
COCCNc1ncnc2ccc(-c3c(C)noc3C)cc12	none (no result: BAZ2B inh, HP1b binding inh, JMJD2A Tudor, PLK1 PBD block)
COC(=O)c1c(NC(=O)C(C)Oc2ccc(Cl)cc2Cl)sc2c1CCCC2 (stereo not given)	G9a inh 3.55µM (no result: Sfp PPTase inh, PLK1 PBD block)
COCc1cc(C)nc2sc(C(=O)N3CCCC3)c(N)c12	JMJD2A Tudor inconclusive, Sfp PPTase inh inconclusive, G9a inh inconclusive
COC(=O)CCC(=O)OC1(C)C(=O)C=C2C=C(c3ccc(C#N)cc3)OC=C2C1=O (stereo not given)	none (no result: BAZ2B inh, HP1b binding inh, JMJD2A Tudor, G9a inh, PLK1 PBD block)
Cc1cc(C(=O)OC(C)C(=O)Nc2nc(-c3ccccc3)cs2)c(C)o1 (stereo not given)	none
Oc1c(Br)cc(/C=N/n2c(-c3ccccc3)n[nH]c2=S)c(Br)c1O	BAZ2B inh 1.8µM, G9a inh 1.8µM (no result: HP1b binding inh, JMJD2A Tudor, PLK1 PBD block)
COc1ccc(C(=O)c2cn(Cc3ccccc3F)c3ccc(F)cc3c2=O)cc1	BAZ2B inh 79.4µM (no result: Sfp PPTase inh, PLK1 PBD block)
CCC/C=C1/CCCOC(C(=O)NCc2ccc(C)o2)(C(F)(F)F)C1 (stereo not given)	Sfp PPTase inh 56.2µM, PLK1 PBD block inconclusive (no result: BAZ2B inh, G9a inh)
O=C(CSc1nc2ccccc2nc1Cc1ccc(Cl)cc1)Nc1ccc2c(c1)OCO2	none (no result: Sfp PPTase inh, PLK1 PBD block)

Source: PubChem BioAssay (National Center for Advancing Translational Sciences (NCATS))
